Experimental data reported in PubChem BioAssay (EPA / NIEHS).
The source made the active and inactive calls. Rule for the calls: active = hit-call score of the fitted dose curve at least 0.9, where 1 is the maximum; inactive = score below 0.9.

Assays:
[1] = read-out: Forkhead box O1 (FOXO1), FOXO1 (gene 2308); test: LTEA_HepaRG_FOXO1: Life Technologies and Expression Analysis (LTEA) Assay for Forkhead box O1 (FOXO1) using HepaRG (AID 2283456); settings: mRNA level, 48 h; actives raise or lower the signal
Method in brief: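 HepaRG, 48 h exposure, 8-pt half-log series from 100 uM in 0.5% DMSO, duplicates; Fluidigm qRT-PCR mRNA, housekeeping-normalised; bidirectional fit vs DMSO baseline.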

[2] = CEETOX_H295R_TESTO: CeeTox H295R High-throughput Steroidogenesis Assay for Testosterone (TESTO) (AID 2283457); settings: actives raise or lower the signal
Method in brief: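 H295R, passage ≤10, 48 h dosing; media extracted with MTBE → HPLC-MS/MS for testosterone; 7-pt standard curve sets LLOQ/ULOQ; bidirectional fit vs DMSO; MTT viability same wells.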

[3] = read-out: growth arrest and DNA damage 45 (GADD45A), GADD45A (gene 1647); test: LTEA_HepaRG_GADD45A: Life Technologies and Expression Analysis (LTEA) Assay for growth arrest and DNA damage 45 (GADD45A) using HepaRG (AID 2283458); settings: mRNA level, 48 h; actives raise or lower the signal
Method in brief: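 HepaRG, 48 h exposure, 8 conc. (top 100 uM, half-log steps), 0.5% DMSO vehicle, duplicates. Read-out: qRT-PCR mRNA level, housekeeping-normalized (ACTB/GAPDH/POLR2A). Curves fit bidirectionally vs DMSO baseline.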

[4] = read-out: Forkhead box O3 (FOXO3), FOXO3 (gene 2309); test: LTEA_HepaRG_FOXO3: Life Technologies and Expression Analysis (LTEA) Assay for Forkhead box O3 (FOXO3) using HepaRG (AID 2283459); settings: mRNA level, 48 h; actives raise or lower the signal
Method in brief: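 qRT-PCR readout of FOXO3 transcript, normalized to three housekeeping genes (ACTB, GAPDH, POLR2A); gain or loss fitted against 0.5% DMSO vehicle. HepaRG cells, 48 h chemical exposure, 8-point half-log series, top 100 uM.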

[5] = read-out: ABC Transporter (ABCB1), ABCB1 (gene 5243); test: LTEA_HepaRG_ABCB1: Life Technologies and Expression Analysis (LTEA) Assay for ABC Transporter (ABCB1) using HepaRG (AID 2283460); settings: mRNA level, 48 h; actives raise or lower the signal
Method in brief: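 HepaRG, 48 h exposure, 8-pt half-log series from 100 uM, 0.5% DMSO vehicle, duplicates. Readout: ABCB1 transcript by Fluidigm TaqMan qRT-PCR, housekeeping-normalized; bidirectional curve fit vs DMSO baseline.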

[6] = read-out: growth arrest and DNA damage 45 (GADD45B), GADD45B (gene 4616); test: LTEA_HepaRG_GADD45B: Life Technologies and Expression Analysis (LTEA) Assay for growth arrest and DNA damage 45 (GADD45B) using HepaRG (AID 2283461); settings: mRNA level, 48 h; actives raise or lower the signal
Method in brief: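 HepaRG, ~100,000 cells/well, 48 h plating; serum-free induction medium; cpd 100 uM top, half-log x8, 0.5% DMSO, duplicate, 48 h; lysis in RLT, RNA isolation, qRT-PCR; norm ACTB/GAPDH/POLR2A; bidirectional fit vs DMSO.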

[7] = read-out: ABC Transporter (ABCC3), ABCC3 (gene 8714); test: LTEA_HepaRG_ABCC3: Life Technologies and Expression Analysis (LTEA) Assay for ABC Transporter (ABCC3) using HepaRG (AID 2283462); settings: mRNA level, 48 h; actives raise or lower the signal
Method in brief: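 Human HepaRG, 48 h dosing, 8-pt half-log series from 100 uM, 0.5% DMSO vehicle, duplicates. ABCC3 mRNA by TaqMan qRT-PCR, housekeeping-normalized; bidirectional curve fit vs DMSO.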

[8] = read-out: ABC Transporter (ABCC2), ABCC2 (gene 1244); test: LTEA_HepaRG_ABCC2: Life Technologies and Expression Analysis (LTEA) Assay for ABC Transporter (ABCC2) using HepaRG (AID 2283464); settings: mRNA level, 48 h; actives raise or lower the signal
Method in brief: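 HepaRG, 48 h post-plating; serum-free induction medium; cpd 8-pt, 100 uM top, half-log, 0.5% DMSO, duplicate, 48 h. Readout: ABCC2 mRNA by qRT-PCR, norm. ACTB/GAPDH/POLR2A. Bidirectional fit vs DMSO baseline.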

[9] = read-out: Broad substrate specificity ATP-binding cassette transporter ABCG2 (Homo sapiens) (UniProt Q9UNQ0); test: LTEA_HepaRG_ABCG2: Life Technologies and Expression Analysis (LTEA) Assay for ABC Transporter (ABCG2) using HepaRG (AID 2283465); settings: mRNA level, 48 h; actives raise or lower the signal
Method in brief: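 HepaRG, 48 h exposure, 8-pt half-log series from 100 uM, 0.5% DMSO vehicle, duplicates. Readout: ABCG2 transcript by qRT-PCR (Fluidigm array), housekeeping-normalized; bidirectional curve fit relative to DMSO baseline.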

[10] = read-out: ATP-citrate lyase (ACLY), ACLY (gene 47); test: LTEA_HepaRG_ACLY: Life Technologies and Expression Analysis (LTEA) Assay for ATP-citrate lyase (ACLY) using HepaRG (AID 2283466); settings: mRNA level, 48 h; actives raise or lower the signal
Method in brief: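 qRT-PCR readout of ACLY transcript after 48 h chemical treatment of HepaRG cells; expression normalized to three housekeeping genes. Eight-point half-log series, highest 100 uM, 0.5% DMSO vehicle. Gain or loss fitted against DMSO baseline.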

[11] = read-out: Peroxisomal acyl-coenzyme A oxidase 1 (ACOX1) gene, ACOX1 (gene 51); test: LTEA_HepaRG_ACOX1: Life Technologies and Expression Analysis (LTEA) Assay for Peroxisomal acyl-coenzyme A oxidase 1 (ACOX1) gene using HepaRG (AID 2283467); settings: mRNA level, 48 h; actives raise or lower the signal
Method in brief: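 HepaRG, 48 h chemical exposure, 8-pt half-log series from 100 uM top, 0.5% DMSO vehicle, duplicates. Readout: ACOX1 mRNA by Fluidigm qRT-PCR, housekeeping-normalized; bidirectional fit vs DMSO baseline.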

[12] = read-out: Alkaline Phosphatase, Placental (ALPP) gene, ALPP (gene 250); test: LTEA_HepaRG_ALPP: Life Technologies and Expression Analysis (LTEA) Assay for Alkaline Phosphatase, Placental (ALPP) gene using HepaRG (AID 2283468); settings: mRNA level, 48 h; actives raise or lower the signal;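 for AC50: differentiated human HepaRG liver cells in serum-free induction medium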
Method in brief: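 HepaRG, 48 h plating then 48 h dosing, serum-free induction medium, 0.5% DMSO. 8 conc, half-log, max 100 uM, duplicates. Endpoint: ALPP transcript by qRT-PCR, housekeeping-normalized; gain or loss fitted vs DMSO.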

[13] = read-out: Bcl-2 (BAD) gene, BAD (gene 572); test: LTEA_HepaRG_BAD: Life Technologies and Expression Analysis (LTEA) Assay for Bcl-2 (BAD) gene using HepaRG (AID 2283469); settings: mRNA level, 48 h; actives raise or lower the signal
Method in brief: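 HepaRG, 48 h exposure, 8-pt half-log curve from 100 uM in 0.5% DMSO, duplicates. Readout: TaqMan qRT-PCR for BAD mRNA, housekeeping-normalised (ACTB/GAPDH/POLR2A); gain or loss fitted against DMSO baseline.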

[14] = read-out: Bcl-2 (BAX) gene, BAX (gene 581); test: LTEA_HepaRG_BAX: Life Technologies and Expression Analysis (LTEA) Assay for Bcl-2 (BAX) gene using HepaRG (AID 2283470); settings: mRNA level, 48 h; actives raise or lower the signal
Method in brief: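 qRT-PCR read-out of BAX mRNA, normalized to three housekeeping genes, after 48 h chemical exposure of human HepaRG cells in serum-free induction medium; eight-point half-log series, top 100 uM, 0.5% DMSO vehicle; bidirectional fit versus DMSO.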

[15] = read-out: Alpha-fetoprotein (AFP) gene, AFP (gene 174); test: LTEA_HepaRG_AFP: Life Technologies and Expression Analysis (LTEA) Assay for Alpha-fetoprotein (AFP) gene using HepaRG (AID 2283472); settings: mRNA level, 48 h; actives raise or lower the signal
Method in brief: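 qRT-PCR (Fluidigm TaqMan) readout of AFP transcript, normalized to three housekeeping genes, fitted bidirectionally against 0.5% DMSO baseline. HepaRG cells received chemicals for 48 h in serum-free induction medium, top concentration 100 uM, half-log steps.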

[16] = read-out: BCL2L11 (gene 10018); test: LTEA_HepaRG_BCL2L11: Life Technologies and Expression Analysis (LTEA) Assay for Bcl-2 (BCL2L11) gene using HepaRG (AID 2283473); settings: mRNA level, 48 h; actives raise or lower the signal
Method in brief: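 Read-out is BCL2L11 transcript level by qRT-PCR, normalized to three housekeeping genes and fitted bidirectionally against 0.5% DMSO vehicle. HepaRG cells received chemicals for 48 h in serum-free induction medium, 100 uM down in half-log dilutions.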

[17] = read-out: Apolipoprotein A-V (APOA5) gene, APOA5 (gene 116519); test: LTEA_HepaRG_APOA5: Life Technologies and Expression Analysis (LTEA) Assay for Apolipoprotein A-V (APOA5) gene using HepaRG (AID 2283474); settings: mRNA level, 48 h; actives raise or lower the signal
Method in brief: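 Readout is APOA5 transcript level by qRT-PCR on Fluidigm dynamic arrays, normalized to three housekeeping genes. HepaRG cultures received chemicals for 48 h at up to 100 uM (half-log steps, 0.5% DMSO), with gain or loss scored relative to DMSO.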

[18] = read-out: Apoptosis regulator Bcl-2 (Homo sapiens) (UniProt P10415); test: LTEA_HepaRG_BCL2: Life Technologies and Expression Analysis (LTEA) Assay for Bcl-2 gene using HepaRG (AID 2283475); settings: mRNA level, 48 h; actives raise or lower the signal
Method in brief: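 qRT-PCR read-out (Fluidigm TaqMan) of BCL2 transcript, normalised to three housekeeping genes, after 48 h chemical exposure of HepaRG cells; 8-point half-log series, top 100 uM, 0.5% DMSO vehicle. Gain or loss of signal fitted relative to DMSO baseline.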

[19] = read-out: ABC Transporter (ABCB11), ABCB11 (gene 8647); test: LTEA_HepaRG_ABCB11: Life Technologies and Expression Analysis (LTEA) Assay for ABC Transporter (ABCB11) using HepaRG (AID 2283463); settings: mRNA level, 48 h; actives raise or lower the signal
Method in brief: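 HepaRG, 48 h exposure, 8-pt half-log CRC top 100 uM, 0.5% DMSO vehicle, duplicates. Readout: TaqMan qRT-PCR of ABCB11 mRNA, housekeeping-normalized (ACTB/GAPDH/POLR2A). Bidirectional fit vs DMSO baseline.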

[20] = read-out: adenosine kinase (ADK) gene, ADK (gene 132); test: LTEA_HepaRG_ADK: Life Technologies and Expression Analysis (LTEA) Assay for adenosine kinase (ADK) gene using HepaRG (AID 2283471); settings: mRNA level, 48 h; actives raise or lower the signal
Method in brief: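 Differentiated HepaRG cells dosed 48 h in serum-free induction medium, 0.5% DMSO vehicle, eight half-log concentrations from 100 uM, in duplicate. ADK mRNA by TaqMan qRT-PCR normalised to ACTB, GAPDH, POLR2A; bidirectional fit versus DMSO.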

Measured: AC50

Apoptosis regulator Bcl-2 (Homo sapiens), sequence (P10415 whole entry, looked up): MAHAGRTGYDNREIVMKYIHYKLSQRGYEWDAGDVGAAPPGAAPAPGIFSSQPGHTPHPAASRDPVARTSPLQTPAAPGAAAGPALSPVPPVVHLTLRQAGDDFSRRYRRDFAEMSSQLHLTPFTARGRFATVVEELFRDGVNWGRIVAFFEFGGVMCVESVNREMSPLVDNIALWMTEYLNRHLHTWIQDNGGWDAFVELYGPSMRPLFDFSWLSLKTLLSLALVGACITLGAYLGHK
Broad substrate specificity ATP-binding cassette transporter ABCG2 (Homo sapiens), sequence (Q9UNQ0 whole entry, looked up): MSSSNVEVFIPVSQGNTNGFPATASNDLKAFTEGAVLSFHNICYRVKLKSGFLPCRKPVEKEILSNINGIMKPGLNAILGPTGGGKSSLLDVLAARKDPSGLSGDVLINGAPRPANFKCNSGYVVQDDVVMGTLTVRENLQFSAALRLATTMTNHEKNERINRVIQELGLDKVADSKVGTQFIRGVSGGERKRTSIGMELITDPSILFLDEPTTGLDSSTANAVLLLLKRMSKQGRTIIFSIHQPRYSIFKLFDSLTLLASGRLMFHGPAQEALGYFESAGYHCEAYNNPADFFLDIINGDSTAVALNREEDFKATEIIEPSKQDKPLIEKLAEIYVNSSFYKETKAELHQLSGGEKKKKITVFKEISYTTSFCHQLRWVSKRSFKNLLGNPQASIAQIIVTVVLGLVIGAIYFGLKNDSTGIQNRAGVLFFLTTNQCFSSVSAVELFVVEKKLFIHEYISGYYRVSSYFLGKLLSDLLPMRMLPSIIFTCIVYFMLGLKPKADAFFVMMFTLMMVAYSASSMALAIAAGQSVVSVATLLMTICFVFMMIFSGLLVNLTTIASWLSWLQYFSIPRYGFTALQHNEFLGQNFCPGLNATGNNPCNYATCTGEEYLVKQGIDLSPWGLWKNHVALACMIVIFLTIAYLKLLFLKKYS

N#CC(CCc1ccc(Cl)cc1)(Cn1cncn1)c1ccccc1 (stereo not given)
active: [1] 77.8 µM | [3] 74.7 µM | [7] 12.5 µM | [8] 50 µM | [9] 50 µM | [10] 12.9 µM | [11] 34.3 µM | [12] 21.9 µM | [14] 68 µM | [15] 15.8 µM | [17] 50 µM | [18] 66.7 µM
inactive: [2] | [4] | [5] | [6] | [13] | [16]

CCCCC(CC)COC(=O)c1ccccc1C(=O)OCC(CC)CCCC (stereo not given)
inactive: [1] | [3] | [4] | [5] | [6] | [7] | [19] | [8] | [9] | [10] | [11] | [12] | [13] | [14] | [20] | [15] | [16] | [17] | [18]

COP(=S)(OC)Oc1nc(Cl)c(Cl)cc1Cl
inactive: [1] | [3] | [4] | [5] | [6] | [7] | [8] | [9] | [10] | [11] | [12] | [13] | [14] | [20] | [15] | [16] | [17] | [18]

CCOC(=O)CC(SP(=S)(OC)OC)C(=O)OCC (stereo not given)
inactive: [1] | [2] | [3] | [4] | [5] | [6] | [7] | [8] | [9] | [10] | [11] | [12] | [13] | [14] | [20] | [15] | [16] | [17] | [18]

Cc1cc(Cl)ccc1OCC(=O)O
active: [11] 34.3 µM
inactive: [1] | [2] | [3] | [4] | [5] | [6] | [7] | [8] | [9] | [10] | [12] | [13] | [14] | [15] | [16] | [17] | [18]

CC(C)C1(C)N=C(c2nc3ccccc3cc2C(=O)O)NC1=O (stereo not given)
inactive: [1] | [3] | [4] | [5] | [6] | [7] | [19] | [8] | [9] | [10] | [11] | [12] | [13] | [14] | [15] | [16] | [17] | [18]
